SMILES strings stand for the structures. About 83,000 compounds went through this panel and 20% of them were active in at least one assay; those are over-represented in the sample as a whole.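 The endpoint reported here, percent growth, reads 100 for growth as untreated, 0 for no net growth and -100 for all cells dead.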 Unmarked numbers belong to inactive results. Active and inactive are the calls of the source. The calls were made as follows: active = growth percent below 10; inactive = the rest.

This note sets out measurements from PubChem BioAssay (NCI).

Some test systems named below: NCI-H23 lung; NCI-H322M lung; HOP-62 NSCLC; NCI-H460 lung; NCI-H522 lung; A549/ATCC NSCLC; 786-0 renal; COLO 205 colon; DU-145 prostate; K-562 leukemia; MALME-3M melanoma; MDA-MB-231 breast; RXF 393 renal; SF-268 CNS; SF-295 CNS; SF-539 CNS; M14 melanoma; HCT-15 colon; UACC-257 melanoma.
Common to all, as to experiment: NCI-60 one-dose screen, 48 h (100 = growth as untreated, 0 = no growth, -100 = all killed)
Holding throughout (details): 10 µM unless noted

As for `CCC(=O)Nc1ccccc1C#C/C=C\C#Cc1ccccc1C(F)(F)F`, the growth with NCI-H23 lung was 57.3%; in the assay on NCI-H322M lung, 37.4%; with HOP-62 NSCLC it was 54.5%; with NCI-H460 lung it was 10.2%; with NCI-H522 lung, 68.2%; in the assay with A549/ATCC NSCLC it was 64.2%. The growth in the assay on 786-0 renal was 50.5%; with COLO 205 colon it was 59.4%; in the assay on DU-145 prostate, 40%; with K-562 leukemia it was 43.4%; with MALME-3M melanoma it was 54.4%; in the assay on MDA-MB-231 breast, 55.6%. The growth with RXF 393 renal is 42.8%; with SF-268 CNS, 67.8%; with SF-295 CNS, 28.8%; in the assay on SF-539 CNS it was 55%; in the assay on M14 melanoma, 40.5%; in the assay with HCT-15 colon it was 56.3%.

With `COc1ccc(COC(C)=O)cc1`, the growth is 113% in the assay on NCI-H23 lung; 112% in the assay on NCI-H322M lung; 111% in the assay on NCI-H460 lung; 118% with NCI-H522 lung; 100% with A549/ATCC NSCLC; 99.4% with 786-0 renal. Further, the growth is 127% in the assay with COLO 205 colon; 110% in the assay with DU-145 prostate; 103% in the assay on K-562 leukemia; 125% in the assay with MDA-MB-231 breast; 108% in the assay on RXF 393 renal; 101% with SF-268 CNS. In addition, the growth in the assay with SF-295 CNS was 116%; in the assay on SF-539 CNS, 107%; with UACC-257 melanoma, 109%; with M14 melanoma, 108%; in the assay with HCT-15 colon, 97.6%.

Regarding `O=c1c(O)cccn1CCCNCCCN(CCCn1cccc(O)c1=O)CCCn1cccc(O)c1=O`, the growth in the assay with NCI-H23 lung was 97.7%; in the assay on NCI-H322M lung, 94.5%; with HOP-62 NSCLC, 106%; with NCI-H460 lung, 99%; in the assay on NCI-H522 lung, 117%; with A549/ATCC NSCLC, 105%. Also, the growth was 107% in the assay on 786-0 renal; 125% in the assay on COLO 205 colon; 112% in the assay with DU-145 prostate; 117% with K-562 leukemia; 108% with MALME-3M melanoma; 96% in the assay with MDA-MB-231 breast. The growth in the assay on RXF 393 renal is 121%; in the assay on SF-268 CNS, 94%; with SF-295 CNS it was 102%; in the assay with SF-539 CNS it was 108%; in the assay with UACC-257 melanoma, 121%; with M14 melanoma, 103%. Moreover, in the assay with HCT-15 colon, the growth was 99.2%.

As to `COc1ccc(-c2csc(NC(=O)c3cc(OC)c(OC)c(OC)c3)n2)cc1`, the growth with NCI-H23 lung is 114%; in the assay with NCI-H322M lung, 99.1%; with HOP-62 NSCLC it was 91.2%; with NCI-H460 lung, 103%; in the assay with NCI-H522 lung, 107%; in the assay on A549/ATCC NSCLC it was 102%. For the same compound, the growth in the assay on 786-0 renal is 102%; with COLO 205 colon, 105%; in the assay on DU-145 prostate it was 112%; with K-562 leukemia, 113%; with MALME-3M melanoma, 96.2%; in the assay with MDA-MB-231 breast it was 109%. Also, the growth is 87.9% in the assay with RXF 393 renal; 102% in the assay on SF-268 CNS; 91.9% with SF-295 CNS; 112% with SF-539 CNS; 98.5% in the assay with UACC-257 melanoma; 116% with M14 melanoma. In the assay with HCT-15 colon, the growth was 107%.

As for `O=C1c2nsnc2C(=O)c2c(F)c(F)c(F)c(F)c21`, the growth in the assay on NCI-H23 lung is -22.5% (active); with NCI-H322M lung, 26.9%; with HOP-62 NSCLC, -86% (active); in the assay with NCI-H460 lung, -51.8% (active); in the assay with NCI-H522 lung, -67.2% (active); with A549/ATCC NSCLC, -27.9% (active). The growth with 786-0 renal is -97.1% (active); in the assay with MALME-3M melanoma, -45.9% (active); in the assay on MDA-MB-231 breast, -68.2% (active); with RXF 393 renal it was -96.4% (active); in the assay with SF-268 CNS, -15.6% (active); in the assay on SF-295 CNS it was -37% (active). Further, the growth in the assay on SF-539 CNS is -74.1% (active); in the assay on UACC-257 melanoma it was -97.3% (active); in the assay with M14 melanoma, -90.8% (active); in the assay with HCT-15 colon it was -59.1% (active).

Consider `COc1ccc(-c2noc(N)c2-c2cc(OC)c3c(c2)OCO3)cc1`, for which the growth in the assay on NCI-H23 lung is 28.1%; in the assay with NCI-H322M lung, 57.5%; in the assay on HOP-62 NSCLC it was 34.6%; with NCI-H460 lung, 16%; with NCI-H522 lung, -23.4% (active); with A549/ATCC NSCLC, 29.2%. Further, the growth in the assay with 786-0 renal is 59.7%; in the assay with COLO 205 colon, 12.4%; in the assay with DU-145 prostate, 28.7%; in the assay with K-562 leukemia it was 2.56% (active); in the assay on MALME-3M melanoma, -2.12% (active); in the assay on MDA-MB-231 breast it was 47.6%. Moreover, the growth with RXF 393 renal is 32.4%; with SF-268 CNS, 35.6%; in the assay on SF-539 CNS it was 9.14% (active); in the assay with UACC-257 melanoma, 50.8%; with M14 melanoma, 11.7%; in the assay with HCT-15 colon, 20.6%.

Turning to `Cc1cc2cn3c4cccnc4[nH]c(=O)c3c2cc1C`, the growth in the assay with NCI-H23 lung was 55.7%; with NCI-H322M lung, 91.8%; with HOP-62 NSCLC, 46.8%; in the assay with NCI-H460 lung it was 4.12% (active); in the assay with NCI-H522 lung, -75% (active); in the assay with A549/ATCC NSCLC, 10.2%. Moreover, the growth in the assay on 786-0 renal was -14.5% (active); in the assay with MALME-3M melanoma, 80.1%; with MDA-MB-231 breast it was 40.5%; with RXF 393 renal, 70.6%; in the assay with SF-268 CNS, 73.4%; with SF-295 CNS, 34.4%. The growth was 76.7% in the assay on SF-539 CNS, 85.8% in the assay on UACC-257 melanoma and 36.4% in the assay on M14 melanoma.

As to `COc1ccc2c(c1)[nH]c(=O)c1c3cc(OC)c(OC)cc3cn21`, the growth in the assay on NCI-H23 lung was 42.5%; in the assay with NCI-H322M lung, 20.7%; in the assay on HOP-62 NSCLC, 47.4%; in the assay with NCI-H460 lung it was 6.39% (active); with NCI-H522 lung it was -2.16% (active); in the assay with A549/ATCC NSCLC, -22.1% (active). Moreover, the growth in the assay with 786-0 renal is 32.1%; in the assay on COLO 205 colon, -34.8% (active); with DU-145 prostate it was -87.2% (active); in the assay on K-562 leukemia, 0.148% (active); in the assay with MALME-3M melanoma, 56.7%; in the assay with MDA-MB-231 breast, 26.4%. Besides, the growth in the assay with RXF 393 renal is 0.926% (active); in the assay with SF-268 CNS it was 9.67% (active); in the assay on SF-295 CNS, 13.6%; with SF-539 CNS, 10.7%; with UACC-257 melanoma it was 82.6%; in the assay with M14 melanoma, 23.6%. Also, in the assay with HCT-15 colon, the growth was -6.44% (active).

As to `CC(C)c1nc(N(C)S(C)(=O)=O)nc(-c2ccc(F)cc2)c1/C=C/[C@@H](O)C[C@@H](O)CC(=O)O`, the growth is 109% with NCI-H23 lung; 93.9% in the assay on NCI-H322M lung; 118% in the assay on NCI-H460 lung; 69.9% with NCI-H522 lung; 97.9% in the assay with A549/ATCC NSCLC; 106% with 786-0 renal. In addition, the growth with COLO 205 colon was 105%; in the assay on DU-145 prostate, 103%; in the assay with K-562 leukemia it was 130%; with MALME-3M melanoma, 104%; in the assay with MDA-MB-231 breast it was 63.7%; in the assay on RXF 393 renal, 105%. The growth in the assay with SF-268 CNS is 77.5%; with SF-295 CNS it was 100%; in the assay with SF-539 CNS, 97.6%; in the assay with UACC-257 melanoma, 103%; in the assay on M14 melanoma, 104%; with HCT-15 colon, 95.2%.
